High-throughput results as filed in PubChem BioAssay.
An excerpt weighted towards active compounds, which were near 0.9% of everything screened.
SRC3 TRFRET art: TR-FRET artefact, counter-screen to PPARgamma/SRC-3 agonist assay; PPARgamma/SRC-3 format; stronger effect = higher value; TR-FRET ratio at 8 µM; 99,000 compounds, 0.39% hits
TR-FRET SRC-2 ct: counter-screen for PPARgamma SRC-2 recruitment agonists: TR-FRET artefact; 200,000 compounds, 0.4% hits; stronger effect = higher value; TR-FRET ratio at 8 µM
PPARg SRC-2 ag: PPARgamma-driven SRC-2 recruitment agonism. P37231. PPARgamma LBD-SRC-2 recruitment, biochemical. activation, % at 8 µM. 200,000 compounds, 0.34% hits; in the data active = activation above about 22%;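 note: 0% = vehicle and 100% = reference agonist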
Target sequence (P37231 whole entry, looked up, the tested form may be a part): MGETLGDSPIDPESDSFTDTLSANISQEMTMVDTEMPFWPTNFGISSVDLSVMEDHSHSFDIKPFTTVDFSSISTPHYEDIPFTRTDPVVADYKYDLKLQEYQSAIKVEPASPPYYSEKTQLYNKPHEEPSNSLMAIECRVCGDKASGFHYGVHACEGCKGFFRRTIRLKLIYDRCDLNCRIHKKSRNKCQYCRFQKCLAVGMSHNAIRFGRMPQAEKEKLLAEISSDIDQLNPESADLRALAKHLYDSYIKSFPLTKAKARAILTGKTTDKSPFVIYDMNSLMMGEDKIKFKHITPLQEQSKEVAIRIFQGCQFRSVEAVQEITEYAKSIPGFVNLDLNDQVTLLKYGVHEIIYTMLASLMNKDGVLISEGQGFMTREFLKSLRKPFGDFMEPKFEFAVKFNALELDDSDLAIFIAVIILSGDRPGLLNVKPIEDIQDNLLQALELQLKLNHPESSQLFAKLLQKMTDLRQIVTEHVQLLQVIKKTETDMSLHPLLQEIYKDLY
PPARg SRC-1 ag: agonists of human PPARgamma SRC-1 coactivator recruitment | P37231 | 200,000 compounds, 0.41% hits | AID 631 | activation, % at 8 µM | PPARgamma-SRC-1 coactivator recruitment biochemical assay; in the data active = activation above about 19%;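 note: 0% = DMSO and 100% = reference agonist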
SRC1 TRFRET art: flags TR-FRET format artefacts in PPARgamma SRC-1 recruitment agonist screen | TR-FRET detection artefact counter-screen, emission ratio; stronger effect = higher value | 99,000 compounds, 0.34% hits | TR-FRET ratio at 8 µM; in the data active = TR-FRET ratio above about 2300
PPARg SRC-3 ag: PPARgamma-driven SRC-3 recruitment agonism. 200,000 compounds, 0.26% hits. biochemical PPARgamma/SRC-3 coactivator recruitment assay. activation, % at 8 µM. P37231; in the data active = activation above about 23%;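 note: 0% = DMSO and 100% = reference agonist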
Numbers without * were called inactive; . = no result shown. Cut-off read from the data, not from the text of the source, unless noted: active = TR-FRET ratio above about 2000; inactive = the rest.

SMILES	SRC3 TRFRET art	TR-FRET SRC-2 ct	PPARg SRC-2 ag	PPARg SRC-1 ag	SRC1 TRFRET art	PPARg SRC-3 ag
COc1ccc2c(-c3ccccc3)cc(SCC(=O)NC(N)=O)nc2c1	4477*	1589	9.2	-4.0	1656	32.6*
COc1ccc(-n2nnnc2SCC(=O)c2cc3ccccc3o2)cc1	.	2072*	0.9	7.0	.	2.5
CN(C)S(=O)(=O)c1ccc(Cl)c(NC(=O)CSc2nc3ccccc3c(=O)n2CCCN2CCOCC2)c1	1506	1394	-7.6	0.1	1707	-4.8
CC1CN(CC(=O)Nc2cc(S(=O)(=O)N3CCCC3)ccc2Cl)CC(C)O1 (stereo not given)	1789	2051*	6.4	5.3	2155	2.9
COCCNC(=O)C(c1ccncc1)N(Cc1ccccc1)C(=O)Cn1nnc2ccccc21 (stereo not given)	1782	1568	2.9	-5.9	1991	4.0
CCC1(c2ccc(F)cc2)NC(=O)N(CC(=O)Nc2ccc(-c3nc4ccc(C)cc4s3)cc2)C1=O (stereo not given)	2350*	1532	-2.9	-2.6	1683	-1.6
COc1ccccc1C(=O)Nc1ccccn1	.	1834	23.9*	1.6	.	1.1
CC1=C(C(=O)Nc2ccc(F)c(F)c2)C(c2cccs2)NC(=S)N1 (stereo not given)	1907	1973*	16.1	16.7	2450*	8.2
C=C(C)CC1(NC(C)c2ccccc2)CCCCC1 (stereo not given)	1655	1616	3.7	3.0	1888	4.8
C=CCOc1cccc(C2C(C(=O)c3ccc(C)o3)=C(O)C(=O)N2Cc2ccncc2)c1 (stereo not given)	.	2037*	15.8	13.1	.	22.9
O=c1c2ccccc2cnn1Cc1n[nH]c(=S)n1-c1ccccc1Cl	1631	1592	4.2	4.1	1736	1.1
Cc1sc(-n2c(C)cc(/C=N/n3cnnc3)c2C)c(C#N)c1C	.	1511	5.7	6.0	.	29.5*
CSc1nc2ccc3nc(NC(=O)c4cccs4)sc3c2s1	.	1442	-5.0	40.6*	.	-2.4
CC1C(Br)C(=O)NC(=O)N1Cc1ccccc1 (stereo not given)	1625	1461	1.7	20.9*	1910	2.3
COc1ccccc1CNC(=O)CSc1ccc(-c2cccc([N+](=O)[O-])c2)nn1	1374	1487	4.1	-1.3	1752	3.7
COC(=O)C1=C(C)NC(C)=C(C(=O)OC)C1C(=O)OC(C)C(=O)c1ccccc1 (stereo not given)	1574	1250	-4.6	8.5	1593	-2.5
COc1ccc(N2C(=O)c3ccccc3NC2c2ccc(OC)c(COc3ccccn3)c2)cc1 (stereo not given)	1598	1704	-2.5	-2.9	2104	-0.2
CCc1ccc2c(c1)cc(CN(C(=S)Nc1ccc(Cl)cc1)C1CC1)c1nnnn12	.	1566	-3.8	48.3*	.	1.1
Cc1ccc(NC(=O)CN(c2ccc(Cl)cc2)S(=O)(=O)c2cc([N+](=O)[O-])ccc2Cl)c(C)c1	1367	1546	0.0	6.4	1498	-1.8
O=C1C2CCCN2c2ccc(S(=O)(=O)N3CCOCC3)cc2N1Cc1cccc(C(F)(F)F)c1 (stereo not given)	.	1640	5.8	4.3	.	4.8
Cc1nc2ccc(NC(=O)c3ccc(Cl)c(S(=O)(=O)N(C)c4ccccc4)c3)cc2s1	2532*	1835	8.8	6.0	1530	2.1
Fc1ccccc1CSc1nc2ncc(Br)cc2[nH]1	.	1920	23.7*	3.3	.	6.7
Cc1cccc(NC(=O)c2sc3nc(-c4ccc(F)cc4)cn3c2C)n1	.	1617	-1.5	35.5*	.	-3.9
COc1ccc(-c2cn3cccnc3n2)cc1Br	1496	1548	1.3	-0.2	1584	0.1
Cc1ccc(C2CC(c3ccccc3)=NN2C(=S)Nc2ccccc2)o1 (stereo not given)	.	1587	4.9	11.2	.	9.5
SMILES	SRC3 TRFRET art	TR-FRET SRC-2 ct	PPARg SRC-2 ag	PPARg SRC-1 ag	SRC1 TRFRET art	PPARg SRC-3 ag
N#Cc1cc(C(=O)c2ccccc2OCC(=O)Nc2ccccc2Cl)cn(C2CCCCC2)c1=O	2092*	1657	10.9	4.5	1593	1.3
Cn1nnnc1SCC(=O)Nc1cc(S(=O)(=O)N2CCCC2)ccc1Cl	1595	1756	15.3	3.1	1762	1.1
COc1ccc(OC)c(-c2c3cc(O)c(=O)cc-3oc3cc(O)c(O)cc23)c1	1906	1565	22.8*	16.7	2166	10.1
Cc1ccc(OCC(=O)NC(=S)Nc2ccc3c4c(cccc24)CC3)cc1	1684	1680	-3.8	0.3	2107	-0.7
COc1ccccc1OC(=O)CCN1c2ccccc2Sc2ccccc21	2481*	1756	5.4	-8.8	1668	-1.6
S=c1[nH]nc(Cc2cccc3ccccc23)o1	1601	1336	-6.6	-7.7	1581	2.6
CC(Cc1n[nH]c(=S)o1)c1ccccc1 (stereo not given)	1437	1603	0.0	0.2	1951	-0.9
Nc1nc2ccc(N3CCOCC3)cc2s1	.	1575	7.5	24.8*	.	7.7
CSCC[C@H](NC(=O)NCc1ccc(F)cc1)C(=O)O	.	1393	4.6	9.3	.	2.9
CCOC(=O)c1c(N2C(=O)CC(Sc3ccccc3C(=O)O)C2=O)sc2c1CCCC2 (stereo not given)	1541	1590	0.5	-4.8	1900	3.0
Fc1ccc2nc(Nc3nc4cc5c(cc4s3)OCCO5)sc2c1	2582*	2038*	2.7	8.0	2154	3.7
Cn1cccc1CC(=O)N/N=C/C(Cl)=C/c1ccccc1	1886	1579	-1.1	4.0	2381*	7.0
CNC(=O)c1ccc(NC(=O)/C=C/c2cccc(F)c2)cc1	1873	1549	5.5	5.2	2028	3.7
CS(=O)(=O)N(CC(=O)NCc1ccncc1)Cc1ccc(Cl)cc1	.	1331	4.6	-5.4	.	27.9*
CC1CN(c2ccc(Cl)cc2[N+](=O)[O-])CCN1S(C)(=O)=O (stereo not given)	1311	1540	-3.5	-2.5	1886	2.3
CCOC(=O)c1cc(C)nn1-c1nc(Cl)cc(OC)n1	1621	1499	-2.8	0.2	1701	-0.6
COc1ccc(CSc2nnc(Cc3sc(-c4ccccc4)nc3-c3ccccc3)o2)cc1	.	3227*	9.7	7.8	.	17.3
CCc1cc2c(=O)n(CCC(C)C)c(=S)[nH]c2s1	1765	1976*	8.5	11.3	2042	10.0
CCCCOc1ccc(NC2=NC3(CCCC3)N=C(N)N2)cc1	.	2220*	40.7*	7.0	.	1.5
Cc1ccc(N=Nc2c(N)n(-c3ccccc3)[nH]c2=O)cc1	.	1609	8.5	6.8	.	25.8*
O=C(CSc1nnnn1Cc1ccccc1)NCCc1ccccc1	1723	1626	1.7	6.5	1886	4.0
CSc1ccc(C(=O)C2CCCN(C(=O)c3csc(C(C)=O)c3)C2)cc1 (stereo not given)	1355	1596	5.4	-5.5	1442	-5.0
